In the supplement of paper PMC3545927:
Some of the results follow. No count for the full screen is at hand.

Target: furin, P09958
Assay: furin cleavage Z-score vs untreated control; higher = more cleavage, active = 3.5 or more, inactive = 1 or less, 8 variable residues between constant flanks
In short: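 Peptides 8 residues long, fused to a cDNA oligonucleotide, were fixed to magnetic beads by the N-terminus and exposed to purified furin. The 0.01 ml reactions contained 50 mM HEPES pH 7.5 with CaCl2 and NaCl at 1:10 enzyme:substrate and ran 7.5, 15 or 30 min. For the cleavage Z-score, log counts of sequenced released DNA were compared with furin-free reactions, lowess-adjusted and scaled by median absolute deviation.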

furin, P09958, sequence (P09958 whole entry): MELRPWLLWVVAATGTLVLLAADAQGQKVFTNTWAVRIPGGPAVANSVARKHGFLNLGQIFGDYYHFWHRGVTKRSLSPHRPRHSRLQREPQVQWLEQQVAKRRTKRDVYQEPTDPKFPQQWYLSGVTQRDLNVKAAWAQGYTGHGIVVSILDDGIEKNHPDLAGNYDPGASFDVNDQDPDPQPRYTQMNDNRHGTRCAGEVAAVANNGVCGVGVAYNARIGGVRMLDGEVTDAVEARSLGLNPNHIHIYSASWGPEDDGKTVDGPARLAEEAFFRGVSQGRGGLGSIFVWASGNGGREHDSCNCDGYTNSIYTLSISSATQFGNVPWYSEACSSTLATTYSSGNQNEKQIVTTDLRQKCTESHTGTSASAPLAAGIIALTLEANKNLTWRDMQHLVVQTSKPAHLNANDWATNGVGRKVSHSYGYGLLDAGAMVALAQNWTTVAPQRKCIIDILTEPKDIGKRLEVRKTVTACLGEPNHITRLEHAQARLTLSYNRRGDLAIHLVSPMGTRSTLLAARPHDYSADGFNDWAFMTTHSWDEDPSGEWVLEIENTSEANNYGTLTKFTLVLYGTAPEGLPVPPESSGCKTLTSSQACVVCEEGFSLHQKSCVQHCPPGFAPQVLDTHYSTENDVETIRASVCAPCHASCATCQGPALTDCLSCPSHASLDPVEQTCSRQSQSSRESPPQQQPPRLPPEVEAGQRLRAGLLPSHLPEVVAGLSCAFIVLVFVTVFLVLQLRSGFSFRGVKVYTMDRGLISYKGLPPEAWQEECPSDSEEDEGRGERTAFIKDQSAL

Sequence | furin cleavage Z-score (7.5 min) | furin cleavage Z-score (15 min) | furin cleavage Z-score (30 min)
CAVAYQATVCAGNASASA [HC954] | -0.525 (inactive) | -0.292 (inactive) | -0.577 (inactive)
CAMFDSSVLCAGNASASA [HC916] | -1.5 (inactive) | -1.04 (inactive) | 0.432 (inactive)
CADGRRFRQAAGNASASA [FS-1668] | -1.15 (inactive) | -1.53 (inactive) | -0.448 (inactive)
CAICTTPCSGAGNASASA [HC1944] | -1.41 (inactive) | -0.982 (inactive) | 0.0737 (inactive)
CASTPCSVHLAGNASASA [HC2530] | -0.933 (inactive) | 0.438 (inactive) | 1.38
CALHVWIPPLAGNASASA [HC589] | 1.25 | 1.42 | 0.509 (inactive)
CAAWRHRARSAGNASASA [HC1620] | 0.0962 (inactive) | 1.9 | 1.59
CAGRRRRHRSAGNASASA [FS-532] | 9.48 (active) | 10.3 (active) | 6.94 (active)
CAIPKRLRRSAGNASASA [FS-35] | 1.85 | 0.768 (inactive) | 1.2
CASRRRRARSAGNASASA [FS-872] | 8.77 (active) | 9.73 (active) | 7.27 (active)
CARSGRSRSRAGNASASA [FS-1926] | -0.645 (inactive) | -0.505 (inactive) | -1.41 (inactive)
CAPPRRLRRSAGNASASA [FS-841] | 5.16 (active) | 4.08 (active) | 3.48
CARSGAPTYSAGNASASA [HC421] | 0.424 (inactive) | -0.13 (inactive) | -0.882 (inactive)
CARSGRRRRSAGNASASA [FS-88] | 5.85 (active) | 5.32 (active) | 4.99 (active)
CAILNAASLAAGNASASA [HC537] | -1.87 (inactive) | -0.982 (inactive) | 0.861 (inactive)
CATTPCYGSWAGNASASA [HC77] | 0.0798 (inactive) | 1.4 | -0.0858 (inactive)
CALAHGVRVLAGNASASA [HC236] | 0.101 (inactive) | 1.37 | 0.879 (inactive)
CAPPRRRRRSAGNASASA [FS-948] | 8.33 (active) | 8.78 (active) | 7.37 (active)
CAPTDPRRRSAGNASASA [HC215] | 0.57 (inactive) | 3.28 | 0.563 (inactive)
CAPPRRRARSAGNASASA [FS-72] | 11.2 (active) | 10.8 (active) | 7.57 (active)
CAPPWRLRRSAGNASASA [FS-1383] | 9.19 (active) | 9.31 (active) | 7.39 (active)
CARSTRDRRSAGNASASA [FS-1273] | 11.6 (active) | 13.1 (active) | 9.03 (active)
